Experimental data taken from PubChem BioAssay AID624404 (Broad Institute, 2012).
The campaign covered roughly 1,800 compounds. About 710 (39%) were called active. Another 28% or so got no clear call; they are omitted.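 How the source made its calls: active means luciferase signal rise whose fitted curve crosses a set activity limit at or below the top valid tested dose; inconclusive means flat fit with 30 to 70% rise, or poor fit; inactive means signal falling, flat within 30%, or crossing above top dose.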 Not all results are given here. Results with a measured potency or affinity are listed apart.

test: luciferase activators in glycosylation-insensitive reporter cells, dose response, counter-screen for N-linked glycosylation inhibitor project, D54 LucT cells, luminescence, cherry pick (AID 624404); settings: D54 LucT luciferase reporter counterscreen, 24 h; series mostly up to 19.5 µM

Question: Which outcome does the source give for `COc1cc2c(cc1OC)C(C)N(C(=O)Nc1ccccc1)CC2` (stereo not drawn) here?
Answer: inactive

Question: For `COc1ccc(C(=O)/C=C/Sc2nc3ccccc3o2)cc1`, which outcome is on record?
Answer: inactive

Question: Which outcome does the source give for `COc1cc(/C=N/Nc2nc3c(c(=O)n(C)c(=O)n3C)n2Cc2ccccc2)ccc1OC(=O)c1ccco1` here?
Answer: inactive

Question: With `COc1ccc(CCn2c(Br)nc3c2c(=O)[nH]c(=O)n3C)cc1` as the molecule, how does the outcome read?
Answer: inactive

Question: For `COc1cc(C2CC(=O)N(c3ccc(C)cc3)C(=O)C2)cc(OC)c1OC`, which outcome is on record?
Answer: inactive

Question: With `CC(C)c1ccc(NC(=O)CN2C(=O)NC3(CCCCCCC3)C2=O)cc1` as the molecule, how does the outcome read?
Answer: inactive

Question: For `CCN(CC)S(=O)(=O)c1cccc(NC(=O)CN2C(=O)NC3(CCC(C)CC3)C2=O)c1` (stereo not drawn), which outcome is on record?
Answer: inactive

Question: With `NC(=O)c1ccc2c(=O)n3c(-c4cc(Cl)c(N)c(Cl)c4)csc3nc2c1` as the molecule, how does the outcome read?
Answer: inactive

Question: With `OCC1OC(n2cnc3c(=S)nc[nH]c32)CC1O` (stereo not drawn) as the molecule, how does the outcome read?
Answer: inactive

Question: With `Cc1cccn2c(=O)c3cc(C(=O)N4CCCCC4)sc3nc12` as the molecule, how does the outcome read?
Answer: inactive

Question: Which outcome does the source give for `Cc1cccn2c(=O)c3cc(C(=O)NC4CCCC4)c(=N)n(CCc4ccccc4)c3nc12` here?
Answer: inactive

Question: With `Cc1cccn2c(=O)c3cc(C(=O)NC4CCCC4)n(C)c3nc12` as the molecule, how does the outcome read?
Answer: inactive

Question: Which outcome does the source give for `Cc1cccn2c(=O)c3cc(C(=O)NC4CCCC4)c(=N)n(CC4CCCO4)c3nc12` (stereo not drawn) here?
Answer: inactive

Question: With `CCN(CC)CCOc1ccc2c(c1)C(=NNC(=O)c1ccccn1)c1cc(OCCN(CC)CC)ccc1-2` as the molecule, how does the outcome read?
Answer: inactive

Question: With `O=C(CCl)Nc1ccc(Sc2ccc(NC(=O)CCl)cc2)cc1` as the molecule, how does the outcome read?
Answer: inactive

Question: Which outcome does the source give for `CC(C)Oc1ccc(C(=O)/C=C2/C(=O)Nc3ccccc32)cc1` here?
Answer: inactive

Question: With `CCc1ccc(NC(=O)Cn2c(=O)n(CCC(=O)NC3CCN(Cc4ccccc4)CC3)c(=O)c3ccccc32)cc1` as the molecule, how does the outcome read?
Answer: inactive

Question: For `Cc1[nH][nH]c(=O)c1C(c1ccc(-c2cccc(Cl)c2)o1)c1c(C)[nH][nH]c1=O`, which outcome is on record?
Answer: inactive

Question: Which outcome does the source give for `Cc1[nH][nH]c(=O)c1C(c1ccc(-c2ccc(F)cc2)o1)c1c(C)[nH][nH]c1=O` here?
Answer: inactive

Question: For `CC1(C(=O)Nc2ccc3c(c2)OCO3)Cc2c(-c3ccc4c(c3)OCO4)ccnc2O1` (stereo not drawn), which outcome is on record?
Answer: inactive

Question: For `CC1(C(=O)Nc2ccc(Cl)cc2)Cc2c(-c3ccc4c(c3)OCO4)ccnc2O1` (stereo not drawn), which outcome is on record?
Answer: inactive

Question: Which outcome does the source give for `CCOC(=O)c1cc2c(ccn2C)n1CC(=O)N1CCN(c2ccccc2)CC1` here?
Answer: inactive

Question: For `FC(F)(F)c1cccc(Sc2nc(-c3ccccc3)nnc2C(F)(F)F)c1`, which outcome is on record?
Answer: inactive

Question: For `Nc1nonc1-c1nc2ccccc2n1CC(=O)N/N=C\c1ccc(-c2ccc(Cl)cc2)o1`, which outcome is on record?
Answer: inactive

Question: Which outcome does the source give for `COc1ccc(C(=O)/C=C/c2ccc(OC(=O)c3cc(OC)c(OC)c(OC)c3)cc2)cc1` here?
Answer: inactive

Question: For `N=c1c(C(=O)NCc2ccco2)cc2c(=O)n3ccccc3nc2n1CCc1ccccc1`, which outcome is on record?
Answer: inactive

Question: Which outcome does the source give for `Cc1ccc2nc3c(cc(C(N)=S)c(=N)n3CCCOC(C)C)c(=O)n2c1` here?
Answer: inactive

Question: Which outcome does the source give for `COc1ccc(CCn2c(=N)c(S(=O)(=O)c3ccc(C)cc3)cc3c(=O)n4ccccc4nc32)cc1` here?
Answer: inactive
